PubChem BioAssay
Values without a mark were called inactive. No rule for the calls is given here.

What follows are compounds tested against Botulinum neurotoxin type A (Clostridium botulinum) (UniProt P0DPI0) (assay: BoNT/A light chain protease inhibitors, biochemical, multiplex microsphere flow cytometry, validation set (AID 588460)). Settings: at 10 µM, stronger effect = higher value.
Sequence of Botulinum neurotoxin type A (Clostridium botulinum) (P0DPI0 whole entry, looked up): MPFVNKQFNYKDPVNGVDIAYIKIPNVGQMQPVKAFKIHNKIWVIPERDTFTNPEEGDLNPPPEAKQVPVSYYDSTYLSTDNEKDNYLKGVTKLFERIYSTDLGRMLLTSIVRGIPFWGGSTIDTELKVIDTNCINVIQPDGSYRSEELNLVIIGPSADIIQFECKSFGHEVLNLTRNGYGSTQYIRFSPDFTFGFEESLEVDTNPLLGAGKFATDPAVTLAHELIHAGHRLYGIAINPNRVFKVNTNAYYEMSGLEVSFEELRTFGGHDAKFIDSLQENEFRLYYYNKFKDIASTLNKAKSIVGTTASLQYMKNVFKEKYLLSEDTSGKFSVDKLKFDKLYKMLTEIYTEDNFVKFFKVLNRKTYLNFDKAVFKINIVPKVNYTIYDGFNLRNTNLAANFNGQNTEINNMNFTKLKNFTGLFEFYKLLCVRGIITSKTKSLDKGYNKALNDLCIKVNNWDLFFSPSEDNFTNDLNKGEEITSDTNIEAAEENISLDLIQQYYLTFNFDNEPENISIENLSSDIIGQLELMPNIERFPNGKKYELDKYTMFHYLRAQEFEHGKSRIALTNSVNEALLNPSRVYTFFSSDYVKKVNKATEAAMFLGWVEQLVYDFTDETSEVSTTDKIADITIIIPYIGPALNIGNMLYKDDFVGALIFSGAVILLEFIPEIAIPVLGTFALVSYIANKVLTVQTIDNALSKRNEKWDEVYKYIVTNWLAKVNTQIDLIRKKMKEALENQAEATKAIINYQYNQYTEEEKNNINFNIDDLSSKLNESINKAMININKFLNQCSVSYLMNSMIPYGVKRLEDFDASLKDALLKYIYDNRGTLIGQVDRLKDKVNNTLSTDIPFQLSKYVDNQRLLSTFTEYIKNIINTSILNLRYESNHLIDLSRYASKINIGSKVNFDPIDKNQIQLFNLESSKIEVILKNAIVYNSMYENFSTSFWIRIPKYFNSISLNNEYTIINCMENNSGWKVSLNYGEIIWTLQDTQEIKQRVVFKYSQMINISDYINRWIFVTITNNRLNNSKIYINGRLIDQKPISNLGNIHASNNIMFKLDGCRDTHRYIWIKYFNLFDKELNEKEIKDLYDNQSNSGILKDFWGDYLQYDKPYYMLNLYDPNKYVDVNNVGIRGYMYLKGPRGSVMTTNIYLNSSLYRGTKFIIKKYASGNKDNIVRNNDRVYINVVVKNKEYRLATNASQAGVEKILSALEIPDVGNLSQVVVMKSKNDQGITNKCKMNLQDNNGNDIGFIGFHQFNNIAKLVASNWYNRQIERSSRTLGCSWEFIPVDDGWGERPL

| Structure (SMILES) | inhibition |
| --- | --- |
| COc1ccc2[nH]c3c(=O)n(/N=C/[C@H]4C(C)C=C(C)CC4C)c(=O)[nH]c3c2c1 (stereo not given in full) | -0.6% |
| CC(=O)Oc1cc2oc(=O)cc(C)c2cc1OC(C)=O | -0.8% |
| CC(=O)C1=C(Nc2ccc(C)cc2)CC(C)(O)C(C(C)=O)C1c1ccco1 (stereo not given) | 0% |
| CC1(C)C(=O)OC(/C=C\c2ccccc2)C(C)(C)C1=O (stereo not given) | 0.1% |
| CCC(C)NCCOc1ccc(C(C)(C)c2ccccc2)cc1 (stereo not given) | 0.7% |
| COc1cc(NC(=S)NC(=O)c2cccs2)ccc1NC(=O)C(C)C | 0.1% |
| Cc1ccccc1NC(=O)c1c(C)cc(=O)oc1C | -0.1% |
| Cc1cccc2c1CC(C)(C)N/C2=C\C(N)=O | 1% |
| Cc1ccc([N+](=O)[O-])cc1NC1OC(CO)C(O)C1O (stereo not given) | -1.1% |
| COc1cc(CNCc2ccc(OC)c(OC)c2OC)cc(OC)c1 | -0.7% |
| C[C@]12CC[C@H]3[C@@H](CCC4=CC(=O)CC[C@@]43C)[C@@H]1CC[C@@H]2C(=O)CO | -2.4% |
| CC(C)c1ccc(/C=C/C(=O)O)cc1 | -0.1% |
| COc1ccc(C(=O)/C=C/c2cc(C(=O)O)cc3c2OCOC3)c(O)c1 | -0.8% |
| O=C1CC[C@@H](CN(Cc2ccccc2)Cc2cn[nH]c2-c2cc3ccccc3o2)N1 | 1.2% |
| O=C(Nc1c(C(=O)O)[nH]c2ccccc12)NC1CCCCC1 | 0.4% |
| CC(=O)OC(C)C[N+](C)(C)C (stereo not given) | 0.6% |
| c1cnc2c(c1)ccc1cccnc12 | -5.9% |
| C[N+](C)(C)CCCCCCCCCC[N+](C)(C)C | -0.8% |
| CC[C@H]1OC(=O)[C@H](C)[C@@H](O[C@H]2C[C@@](C)(OC)[C@@H](O)[C@H](C)O2)[C@H](C)[C@@H](O[C@@H]2O[C@H](C)C[C@H](N(C)C)[C@H]2O)[C@](C)(O)C[C@@H](C)[C@@H]2N[C@@H](COCCOC)O[C@H]([C@H]2C)[C@]1(C)O | 0.7% |
| COc1cc2c(cc1OC)C(c1cc(OC)c(OC)c(OC)c1)NCC2 (stereo not given) | -0.2% |

| Structure (SMILES) | inhibition |
| --- | --- |
| Cn1c2c(c(=O)[nH]c1=O)C(c1ccc(O)cc1)C1=C(N2)c2ccccc2C1=O (stereo not given) | -0.5% |
| COC(=O)c1cc(OC)c(OC)c(OC)c1[N+](=O)[O-] | 0.1% |
| COc1ccc(C(=O)c2oc3ccc(Br)cc3c2NC(C)=O)cc1 | -1.1% |
| CC(NC(=O)OCc1ccccc1)C(=O)N1CC(O)CC1C(=O)O (stereo not given) | -0.7% |
| C=CCNC(=O)c1ccc(-c2cccc([N+](=O)[O-])c2)o1 | -0.6% |
| COc1ccc([C@H]2[C@H](C(=O)OC(C)(C)C)N3N=Cc4ccccc4C3C23C(=O)c2ccccc2C3=O)cc1OC (stereo not given in full) | 0.5% |
| COc1ccccc1C(=O)Nc1cc2cc(Br)ccc2oc1=O | 1.1% |
| CC(C)N(C(=O)Cc1ccccc1[N+](=O)[O-])C(C)C | -2% |
| O=C(O)CCCNc1ccc(S(=O)(=O)Nc2ccccc2C(=O)O)cc1C(=O)O | 1.7% |
| Cc1cccc(N2CCN(C(=S)c3ccccc3)CC2)c1 | -1.9% |
| COC(=O)c1cc(OC)c(OC)cc1NC(=O)CN1C(=O)c2ccccc2C1=O | -1% |
| O=C(CCC(=O)c1cccs1)c1cccs1 | -1.4% |
| CCCCC(=O)O[C@]1(C(=O)CO)CC[C@H]2[C@@H]3CCC4=CC(=O)CC[C@]4(C)[C@H]3[C@@H](O)C[C@@]21C | -0.5% |
| C/C(=N/N1CCN(Cc2cccc3ccccc23)CC1)c1cccnc1 | -0.9% |
| CC(=O)Nc1ccc(CN2CCN(C3CCCCC3)C(CCO)C2)cc1 (stereo not given) | -1.1% |
| CN1C2CCC1CC(OC(c1ccccc1)c1ccccc1)C2 (stereo not given) | 0.7% |
| Cc1ccc(NC(=O)CSc2nc(O)c(Cc3ccccc3)c(=O)n2-c2ccccc2)cc1 | -0.6% |
| CCCCCCCC(=O)OCC(O)CO (stereo not given) | -0.1% |
| O=[N+]([O-])c1ccc(O)c2ncccc12 | -3.7% |
| O=c1c2ccccc2nc2n1CCCN2 | -2.9% |

The compounds below were run against Lethal factor (Bacillus anthracis) (UniProt P15917) (assay: Bacillus anthracis lethal factor inhibition, microsphere flow cytometry protease assay, validation at 10 µM (AID 588461)). Settings: multiplex microsphere protease cleavage assay, stronger effect = higher value.
Sequence of Lethal factor (Bacillus anthracis) (P15917 whole entry, looked up): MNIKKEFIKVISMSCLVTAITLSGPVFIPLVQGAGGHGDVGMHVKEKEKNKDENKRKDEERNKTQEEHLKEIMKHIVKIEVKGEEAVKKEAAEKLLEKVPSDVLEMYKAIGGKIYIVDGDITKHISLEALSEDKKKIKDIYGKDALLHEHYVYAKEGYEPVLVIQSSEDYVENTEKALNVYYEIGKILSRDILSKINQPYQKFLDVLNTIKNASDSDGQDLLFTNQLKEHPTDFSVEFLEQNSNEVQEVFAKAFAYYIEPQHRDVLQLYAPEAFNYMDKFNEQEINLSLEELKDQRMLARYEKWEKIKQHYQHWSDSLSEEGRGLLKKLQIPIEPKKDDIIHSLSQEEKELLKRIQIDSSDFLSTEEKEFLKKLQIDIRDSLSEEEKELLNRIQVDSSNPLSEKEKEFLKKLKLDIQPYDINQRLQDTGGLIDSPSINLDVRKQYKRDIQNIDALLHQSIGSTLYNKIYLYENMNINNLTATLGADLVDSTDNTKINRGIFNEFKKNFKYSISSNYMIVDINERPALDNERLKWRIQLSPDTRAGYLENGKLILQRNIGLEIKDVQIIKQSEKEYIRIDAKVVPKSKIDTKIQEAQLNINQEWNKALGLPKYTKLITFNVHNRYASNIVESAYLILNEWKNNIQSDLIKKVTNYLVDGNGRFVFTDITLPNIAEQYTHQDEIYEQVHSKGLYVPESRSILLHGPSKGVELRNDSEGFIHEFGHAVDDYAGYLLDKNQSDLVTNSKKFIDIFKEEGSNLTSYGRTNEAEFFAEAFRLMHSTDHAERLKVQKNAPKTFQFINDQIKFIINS

| Structure (SMILES) | inhibition |
| --- | --- |
| COc1ccc2[nH]c3c(=O)n(/N=C/[C@H]4C(C)C=C(C)CC4C)c(=O)[nH]c3c2c1 (stereo not given in full) | 7.1% |
| CC(=O)Oc1cc2oc(=O)cc(C)c2cc1OC(C)=O | 1.8% |
| CC(=O)C1=C(Nc2ccc(C)cc2)CC(C)(O)C(C(C)=O)C1c1ccco1 (stereo not given) | -2.3% |
| CC1(C)C(=O)OC(/C=C\c2ccccc2)C(C)(C)C1=O (stereo not given) | 4.5% |
| CCC(C)NCCOc1ccc(C(C)(C)c2ccccc2)cc1 (stereo not given) | -12.8% |
| COc1cc(NC(=S)NC(=O)c2cccs2)ccc1NC(=O)C(C)C | -4% |
| Cc1ccccc1NC(=O)c1c(C)cc(=O)oc1C | 1.7% |
| Cc1cccc2c1CC(C)(C)N/C2=C\C(N)=O | -3.4% |
| Cc1ccc([N+](=O)[O-])cc1NC1OC(CO)C(O)C1O (stereo not given) | -1.7% |
| COc1cc(CNCc2ccc(OC)c(OC)c2OC)cc(OC)c1 | 5.3% |
| C[C@]12CC[C@H]3[C@@H](CCC4=CC(=O)CC[C@@]43C)[C@@H]1CC[C@@H]2C(=O)CO | -10% |
| CC(C)c1ccc(/C=C/C(=O)O)cc1 | 11% |
| COc1ccc(C(=O)/C=C/c2cc(C(=O)O)cc3c2OCOC3)c(O)c1 | 4.4% |
| O=C1CC[C@@H](CN(Cc2ccccc2)Cc2cn[nH]c2-c2cc3ccccc3o2)N1 | -0.2% |
| O=C(Nc1c(C(=O)O)[nH]c2ccccc12)NC1CCCCC1 | -2.2% |
| CC(=O)OC(C)C[N+](C)(C)C (stereo not given) | -5.8% |
| c1cnc2c(c1)ccc1cccnc12 | -2.3% |
| C[N+](C)(C)CCCCCCCCCC[N+](C)(C)C | -5.3% |
| CC[C@H]1OC(=O)[C@H](C)[C@@H](O[C@H]2C[C@@](C)(OC)[C@@H](O)[C@H](C)O2)[C@H](C)[C@@H](O[C@@H]2O[C@H](C)C[C@H](N(C)C)[C@H]2O)[C@](C)(O)C[C@@H](C)[C@@H]2N[C@@H](COCCOC)O[C@H]([C@H]2C)[C@]1(C)O | -1.4% |
| COc1cc2c(cc1OC)C(c1cc(OC)c(OC)c(OC)c1)NCC2 (stereo not given) | 6.9% |

| Structure (SMILES) | inhibition |
| --- | --- |
| Cn1c2c(c(=O)[nH]c1=O)C(c1ccc(O)cc1)C1=C(N2)c2ccccc2C1=O (stereo not given) | 3.1% |
| COC(=O)c1cc(OC)c(OC)c(OC)c1[N+](=O)[O-] | -0.2% |
| COc1ccc(C(=O)c2oc3ccc(Br)cc3c2NC(C)=O)cc1 | -3.6% |
| CC(NC(=O)OCc1ccccc1)C(=O)N1CC(O)CC1C(=O)O (stereo not given) | 1.4% |
| C=CCNC(=O)c1ccc(-c2cccc([N+](=O)[O-])c2)o1 | -3% |
| COc1ccc([C@H]2[C@H](C(=O)OC(C)(C)C)N3N=Cc4ccccc4C3C23C(=O)c2ccccc2C3=O)cc1OC (stereo not given in full) | -5.5% |
| COc1ccccc1C(=O)Nc1cc2cc(Br)ccc2oc1=O | 0.4% |
| CC(C)N(C(=O)Cc1ccccc1[N+](=O)[O-])C(C)C | -1.5% |
| O=C(O)CCCNc1ccc(S(=O)(=O)Nc2ccccc2C(=O)O)cc1C(=O)O | 10% |
| Cc1cccc(N2CCN(C(=S)c3ccccc3)CC2)c1 | -2.9% |
| COC(=O)c1cc(OC)c(OC)cc1NC(=O)CN1C(=O)c2ccccc2C1=O | -5.5% |
| O=C(CCC(=O)c1cccs1)c1cccs1 | -3.3% |
| CCCCC(=O)O[C@]1(C(=O)CO)CC[C@H]2[C@@H]3CCC4=CC(=O)CC[C@]4(C)[C@H]3[C@@H](O)C[C@@]21C | -2.1% |
| C/C(=N/N1CCN(Cc2cccc3ccccc23)CC1)c1cccnc1 | -4% |
| CC(=O)Nc1ccc(CN2CCN(C3CCCCC3)C(CCO)C2)cc1 (stereo not given) | -3.7% |
| CN1C2CCC1CC(OC(c1ccccc1)c1ccccc1)C2 (stereo not given) | 1.9% |
| Cc1ccc(NC(=O)CSc2nc(O)c(Cc3ccccc3)c(=O)n2-c2ccccc2)cc1 | 2% |
| CCCCCCCC(=O)OCC(O)CO (stereo not given) | -2% |
| O=[N+]([O-])c1ccc(O)c2ncccc12 | -2.8% |
| O=c1c2ccccc2nc2n1CCCN2 | -7.9% |
